The subject of experiment [1] is Wnt5a (protein binding on small-molecule microarray). Nature of the experiment: Wnt5a binders on small-molecule microarray, primary screen, biophysical, 635/667 nm fluorescence (AID 1142).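 Further: fluorescence read at 667 nm with signal to noise per printed feature.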 To be noted: 635 nm fluorescence, higher = more signal.
Experiment [2] is described as follows: cell viability in Huh7 cells, primary screen, cytotoxicity control for HCV replication inhibitor project, CellTiter-Glo luminescence, basal, 48 h (AID 1143).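 Further: Huh7 hepatoma cells carrying a hepatitis C replication reporter with no stimulus; test concentration not given here.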 The note with it: Huh7 HCV replicon, higher = more signal, called active from +8 up or from −8 down.
Experiment [3] in a line: P. aeruginosa biofilm formation inhibitors, primary screen, PAO1 strain, BacTiter-Glo luminescence, LB-PBS (AID 1144). To be noted: 12 h, higher = more signal.
Experiment [4] in a line: CREB reporter modulators without forskolin, primary screen, cell-based, PC12, CRE-LacZ reporter, unstimulated (AID 1145). To be noted: no forskolin, luminescence, 4.5 h, higher = more signal, called active from +8 up or from −8 down.
The nature of experiment [5]: CREB reporter modulators under forskolin, primary screen, cell-based, PC12, CRE-LacZ reporter, forskolin-stimulated (AID 1146).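 Further: PC12 cells with 6xCRE LacZ reporter stimulated by forskolin 10 µM; beta-galactosidase reporter signal reflecting CREB driven transcription.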 The note with it: luminescence, 4.5 h, higher = more signal, called active from +8 up or from −8 down.
For experiment [6], the target named is Streptavidin (Streptomyces avidinii) (UniProt P22629). As to the kind of experiment: streptavidin binders on small-molecule microarray, primary screen, artefact control for SMM compound annotation, biophysical, 635/667 nm fluorescence (AID 1147).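 Further: signal reflects streptavidin binding to arrayed compounds as a control protein.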 The note with it: streptavidin binding, higher = more signal.
Sequence of Streptavidin (Streptomyces avidinii) (P22629 whole entry, looked up): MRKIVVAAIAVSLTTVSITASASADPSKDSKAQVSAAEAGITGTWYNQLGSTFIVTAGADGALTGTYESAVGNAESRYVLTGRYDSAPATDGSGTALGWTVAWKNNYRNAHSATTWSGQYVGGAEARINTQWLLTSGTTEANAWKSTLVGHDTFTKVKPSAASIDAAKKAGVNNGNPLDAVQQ
A short description of experiment [7]: small-molecule binders of probe aInhba, primary screen, biochemical, small-molecule microarray, 635/667 nm fluorescence (AID 1148).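 Further: score merges 667nm spot fluorescence with signal-to-noise for antibody binding to printed compounds.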 The note with it: higher = more signal.
In experiment [8] the target is Torsin-1A (Homo sapiens) (UniProt O14656). Nature of the experiment: torsin A binders from cell lysate, primary screen, small-molecule microarray, wild-type, 635/667 nm (AID 1149). To be noted: COS7 hTOR1A-WT lysate, 635 nm fluorescence, higher = more signal.
Sequence of Torsin-1A (Homo sapiens) (O14656 whole entry, looked up): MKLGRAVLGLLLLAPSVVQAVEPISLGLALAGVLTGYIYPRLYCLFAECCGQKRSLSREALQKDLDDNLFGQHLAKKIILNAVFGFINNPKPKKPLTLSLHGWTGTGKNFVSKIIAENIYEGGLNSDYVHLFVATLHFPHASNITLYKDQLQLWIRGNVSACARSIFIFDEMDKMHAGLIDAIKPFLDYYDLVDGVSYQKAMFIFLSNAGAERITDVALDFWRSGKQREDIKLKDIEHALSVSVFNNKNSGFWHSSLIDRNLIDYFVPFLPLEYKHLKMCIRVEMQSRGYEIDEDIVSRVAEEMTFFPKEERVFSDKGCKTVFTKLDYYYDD
The target is the same in experiment [9]. Nature of the experiment: small-molecule binders of mutant TOR1A in lysate, primary screen, cell lysate, small-molecule microarray, COS7 lysate, 635/667 nm fluorescence (AID 1150).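 Further: score pools 667 nm emission and signal to noise measuring lysate protein binding.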 To be noted: COS7 hTOR1A mutant lysate, 635 nm fluorescence, higher = more signal.
Experiment [10] has as its system Sonic hedgehog protein (Shh). Nature of the experiment: small-molecule binders of Shh protein, primary screen, biochemical, small-molecule microarray, 635/667 nm fluorescence (AID 1151).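 Further: Shh protein binding to compounds spotted on small-molecule microarray slides; score combines spot fluorescence intensity with signal-to-noise across triplicate slides.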 To be noted: small-molecule microarray binding, 635 nm fluorescence; higher = more signal.
Experiment [11] in a line: E. coli DRC41 culture turbidity changes, primary screen, E. coli filamentation inducer project, strain DRC41, OD650, 48 h (AID 1152).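 Further: E. coli MC1000 strain DRC41 lacking acrAB efflux pump and sulA.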 The note with it: E. coli DRC41 (acrAB sulA), higher = more signal, called active from +8 up or from −8 down.
Experiment [12] can be described thus: small-molecule binders of probe aLefty1, primary screen, biochemical, small-molecule microarray, 635/667 nm fluorescence (AID 1153).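 Further: score merges spot fluorescence with signal-to-noise ratio from the scanned slide images.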 To be noted: higher = more signal.
Experiment [13] in a line: PSAC antagonists in infected red cells, primary screen, cell-based, P. falciparum Indochina, OD700, 1 h (AID 1154). The note with it: P. falciparum Indochina infected RBC osmotic lysis, higher = more signal, called active from +8 up or from −8 down.
Experiment [14] is described as follows: PSAC antagonists in infected red cells, primary screen, cell-based, P. falciparum Indochina, OD700, 2 h (AID 1155).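 Further: lysis reports solute entry through the parasite surface anion channel PSAC; channel blockers reduce lysis of infected cells.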 To be noted: P. falciparum Indochina infected erythrocytes, osmotic lysis OD700; higher = more signal, called active from +8 up or from −8 down.
Experiment [15] in a line: osmotic lysis modulators in infected erythrocytes, primary screen, PSAC antagonist project, cell-based, P. falciparum Indochina, OD700, 3 h (AID 1156). The note with it: higher = more signal, called active from +8 up or from −8 down.
Experiment [16] is described as follows: PSAC antagonists in infected red cells, primary screen, cell-based, P. falciparum Indochina, OD700, 18 h (AID 1157). The note with it: P. falciparum Indochina infected erythrocytes, osmotic lysis OD700, 18 h; higher = more signal, called active from +8 up or from −8 down.
Experiment [17] is described as follows: modulators of S6 phosphorylation in cells, primary screen, cell-based, A549, cytoblot, luminescence, serum-stimulated (AID 1158).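 Further: serum-stimulated A549 lung adenocarcinoma cells; signal is phosphorylated S6 detected by cytoblot immunostaining with HRP secondary.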 To be noted: A549 phospho-S6 cytoblot, 5 h, higher = more signal.
The target of experiment [18] is NADPH oxidase 2 (Homo sapiens) (UniProt P04839). As to the kind of experiment: NOX2-dependent H2O2 signal modulators, primary screen, NOX inhibitor project, cell-based, HEK293-NOX2, PMA-stimulated, Amplex Red fluorescence (AID 1159). Further: test concentration not given here. To be noted: 45 min, higher = more signal, called active from +8 up or from −8 down.
Sequence of NADPH oxidase 2 (Homo sapiens) (P04839 whole entry, looked up): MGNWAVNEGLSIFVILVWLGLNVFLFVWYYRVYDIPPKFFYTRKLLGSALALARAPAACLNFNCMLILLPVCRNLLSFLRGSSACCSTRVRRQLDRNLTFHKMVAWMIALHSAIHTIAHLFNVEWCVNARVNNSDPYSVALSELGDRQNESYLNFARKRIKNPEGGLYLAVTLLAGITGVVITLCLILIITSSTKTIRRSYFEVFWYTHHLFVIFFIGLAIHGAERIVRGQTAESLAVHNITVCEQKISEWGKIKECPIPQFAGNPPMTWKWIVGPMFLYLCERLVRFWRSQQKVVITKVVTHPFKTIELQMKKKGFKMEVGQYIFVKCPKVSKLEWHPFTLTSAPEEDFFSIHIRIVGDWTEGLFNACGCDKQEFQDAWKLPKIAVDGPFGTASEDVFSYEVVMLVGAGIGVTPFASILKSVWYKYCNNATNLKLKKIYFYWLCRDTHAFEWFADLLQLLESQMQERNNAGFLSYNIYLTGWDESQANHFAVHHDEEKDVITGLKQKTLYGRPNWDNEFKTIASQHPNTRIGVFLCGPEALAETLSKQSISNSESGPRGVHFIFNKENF
Experiment [19] addresses NADPH oxidase 4 (Homo sapiens) (UniProt Q9NPH5). As to the kind of experiment: NOX4-dependent H2O2 signal modulators, primary screen, NOX inhibitor project, cell-based, HEK293-NOX4, tetracycline-induced, Amplex Red fluorescence (AID 1160). To be noted: 45 min, higher = more signal, called active from +8 up or from −8 down.
In experiment [20] the target is NADPH oxidase 5 (Homo sapiens) (UniProt Q96PH1). Nature of the experiment: NOX5-dependent H2O2 signal modulators, primary screen, NOX inhibitor project, cell-based, HEK293-NOX5, Amplex Red fluorescence (AID 1161). The note with it: HEK293-NOX5, ionomycin, 45 min, higher = more signal.
Sequence of NADPH oxidase 5 (Homo sapiens) (Q96PH1 whole entry, looked up): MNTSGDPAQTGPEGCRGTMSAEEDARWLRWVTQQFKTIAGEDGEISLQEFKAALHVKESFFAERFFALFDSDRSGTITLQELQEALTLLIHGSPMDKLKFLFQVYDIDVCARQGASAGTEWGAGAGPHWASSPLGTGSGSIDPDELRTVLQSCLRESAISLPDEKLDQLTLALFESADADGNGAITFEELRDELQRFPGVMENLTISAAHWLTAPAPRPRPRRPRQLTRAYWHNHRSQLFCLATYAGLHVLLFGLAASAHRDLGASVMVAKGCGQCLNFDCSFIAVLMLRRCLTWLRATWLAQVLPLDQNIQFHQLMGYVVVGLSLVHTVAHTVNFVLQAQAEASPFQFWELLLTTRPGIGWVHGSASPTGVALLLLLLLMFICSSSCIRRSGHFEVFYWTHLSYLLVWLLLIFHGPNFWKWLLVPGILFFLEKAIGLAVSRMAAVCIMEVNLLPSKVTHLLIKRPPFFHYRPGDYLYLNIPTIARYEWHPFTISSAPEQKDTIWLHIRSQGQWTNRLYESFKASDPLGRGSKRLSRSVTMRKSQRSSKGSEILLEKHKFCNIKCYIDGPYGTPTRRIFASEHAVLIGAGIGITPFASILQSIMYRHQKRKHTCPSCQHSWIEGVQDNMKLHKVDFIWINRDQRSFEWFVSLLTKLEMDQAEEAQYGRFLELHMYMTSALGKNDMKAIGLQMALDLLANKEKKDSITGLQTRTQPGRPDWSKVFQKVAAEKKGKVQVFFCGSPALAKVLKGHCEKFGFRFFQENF

The source made the active and inactive calls. Unless noted, how the calls were made is not given here.

Sequence of NADPH oxidase 4 (Homo sapiens) (Q9NPH5 whole entry, looked up): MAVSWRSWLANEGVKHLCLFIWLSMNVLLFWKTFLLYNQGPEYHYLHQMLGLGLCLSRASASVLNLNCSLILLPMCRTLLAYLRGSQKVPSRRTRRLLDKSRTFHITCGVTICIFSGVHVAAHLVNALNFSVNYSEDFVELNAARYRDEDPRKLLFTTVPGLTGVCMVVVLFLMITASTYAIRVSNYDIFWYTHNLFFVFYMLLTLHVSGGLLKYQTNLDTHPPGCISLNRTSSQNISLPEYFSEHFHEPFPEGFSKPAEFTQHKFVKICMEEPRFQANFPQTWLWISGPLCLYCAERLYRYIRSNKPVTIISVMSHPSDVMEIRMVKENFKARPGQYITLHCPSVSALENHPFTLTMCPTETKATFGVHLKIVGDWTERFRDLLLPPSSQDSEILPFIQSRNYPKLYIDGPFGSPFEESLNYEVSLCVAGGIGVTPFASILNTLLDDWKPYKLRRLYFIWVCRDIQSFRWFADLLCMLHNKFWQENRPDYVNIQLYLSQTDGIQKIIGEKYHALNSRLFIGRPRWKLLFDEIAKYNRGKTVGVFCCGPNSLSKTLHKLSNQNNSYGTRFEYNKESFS

With `CC(C)CON=C1C[C@@H](O)[C@@H](O)[C@@H]2[C@@H]3C(=O)N(Cc4ccc5c(c4)OCO5)C(=O)[C@@H]3CC[C@@H]12`, the composite z-score in experiment [1] is 0.199; in experiment [6], 0.289; in [7] it was -0.0645; in [8], -0.515; in experiment [9] it was 0.203; in [10], 0.108. This compound also gave a composite z-score in [12] of -0.28. Also, the z-score in [2] was -0.415 (inactive); in experiment [3], -0.488 (inactive); in experiment [4], 0.241 (inactive); in [5], 0.384 (inactive); in experiment [11] it was -0.0395 (inactive); in experiment [13], 7.64 (inactive). The z-score is 0.859 (inactive) in [14]; -0.0127 (inactive) in [15]; 0.548 (inactive) in [16]; -0.333 in experiment [17]; -0.569 (inactive) in experiment [18]; 0.409 (inactive) in experiment [19]. Further, in [20], the z-score was 0.443.
With `C=CC[C@@H]1C=C[C@H](ON=C(C)CCN2CCCCc3nc(C)c(C)cc32)[C@@H](CO)O1`, the composite z-score is 0.291 in [1]; -0.208 in experiment [6]; -0.179 in [7]; 2.03 in [8]; 1.52 in [9]; 2.05 in experiment [10]. This compound also gave a composite z-score in experiment [12] of -0.0547. Moreover, the z-score was -1.25 (inactive) in [2]; 0.701 (inactive) in experiment [3]; 1.72 (inactive) in experiment [4]; 0.578 (inactive) in experiment [5]; -0.813 (inactive) in experiment [11]; 1.07 (inactive) in experiment [13]. Further, the z-score in experiment [14] is 0.547 (inactive); in experiment [15] it was 0.325 (inactive); in experiment [16], 0.392 (inactive); in experiment [17], -0.53; in [18], -0.953 (inactive); in experiment [19] it was -0.352 (inactive). Besides, the z-score in [20] is -0.424.
Consider `C[C@@H]1CC[C@H]2C(=O)OC(CN3C(=O)c4ccccc4C3=O)CN2[C@H]1c1ccc(Br)cc1` (stereo not given in full), for which the composite z-score was -0.0102 in experiment [1]; 0.942 in [6]; -0.045 in experiment [7]; -0.0288 in [8]; 0.396 in experiment [9]; -0.365 in experiment [10]. The compound also returned a composite z-score in [12] of 0.0315. Also, the z-score in experiment [2] is 0.135 (inactive); in experiment [3] it was 0.447 (inactive); in experiment [4] it was 1.19 (inactive); in [5], -0.841 (inactive); in experiment [11], 0.634 (inactive); in experiment [13], 3.61 (inactive). In addition, the z-score was 0.63 (inactive) in [14]; -0.694 (inactive) in [15]; 0.246 (inactive) in [16]; 0.134 in experiment [17]; 0.371 (inactive) in experiment [18]; 0.182 (inactive) in experiment [19]. Also, in experiment [20], the z-score was -0.055.
As for `CCOC(=O)[C@H](CC(C)C)NC(=O)CCC1CC(OC(=O)NCCc2ccc(F)cc2)CC2(CCCC(COC(=O)NCc3cccc4ccccc34)O2)O1` (stereo not given in full), the composite z-score in experiment [1] is -0.165; in [6] it was 1.57; in experiment [7] it was -0.131; in experiment [8], -0.169; in experiment [9], 0.184; in experiment [10], 0.601. The compound further returned a composite z-score in experiment [12] of -0.147. Also, the z-score in experiment [2] is -0.731 (inactive); in experiment [3], -0.596 (inactive); in experiment [4], -0.889 (inactive); in [5], 1.01 (inactive); in [11], -0.14 (inactive); in experiment [13] it was 15.2 (active). Further, the z-score was 3.27 (inactive) in experiment [14]; -1.34 (inactive) in experiment [15]; 0.344 (inactive) in [16]; 0.927 in experiment [17]; 0.135 (inactive) in experiment [18]; 0.378 (inactive) in experiment [19]. The z-score in [20] is -0.0307.
For `CC(C)CON=C1C[C@@H](O)[C@@H](O)[C@@H]2[C@@H]3C(=O)N([C@@H](C)c4ccccc4)C(=O)[C@@H]3CC[C@@H]12`, the composite z-score in [1] is -0.0932; in experiment [6] it was 0.0337; in experiment [7], -0.0791; in experiment [8], -0.0344; in experiment [9], 0.118; in experiment [10], -0.104. The compound further came in with a composite z-score in experiment [12] of -0.0155. Further, the z-score in [2] was -0.192 (inactive); in [3], 0.374 (inactive); in experiment [4], 0.149 (inactive); in experiment [5], -0.776 (inactive); in experiment [11] it was -0.196 (inactive); in [13] it was 0.694 (inactive). For the same compound, the z-score in experiment [14] is 0.63 (inactive); in experiment [15] it was 0.181 (inactive); in experiment [16], 0.281 (inactive); in [17] it was -0.691; in [18] it was -1.96 (inactive); in [19], 0.799 (inactive). In experiment [20], this compound came in with a z-score of -0.519.

The record behind these values is PubChem BioAssay.
